Our source for the PBM binding z-score values is the supplement of paper PMC6555819.

What all share (test): PBM binding z-score (relative to random genomic background probes); higher = stronger binding; sequences stand for … in GC…GCGATTGACAGCGTAGAATGAAGG
Experiment [1] has as its system FXR:RXRa (NR concentration 270 nM, RXRa partner concentration 90 nM). In a few lines: (§1)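 Probes were double-stranded and carried 34-nt variable regions with direct-repeat seeds, single-nucleotide variants, half-site ablations and random human genomic background sequences, printed on custom Agilent 4×180K protein-binding microarrays. Arrays were incubated 1 h with ligand-free nuclear receptor dimers in PBS pH 7.4, 2% milk, 0.02% Triton X-100, 1 mM DTT, 0.2 mg/mL BSA and 0.4 mg/ml salmon testes DNA. Antibodies against each partner (one per run) detected binding, and scanned fluorescence was regression-normalized. Binding z-scores use the random background probes as reference.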

Experiment [2] deals with LXRa:RXRa (NR concentration 270 nM, RXRa partner concentration 90 nM). The method, boiled down:
as §1

Experiment [3] concerns LXRa homodimer (NR concentration 270 nM). The method, boiled down:
as §1

In experiment [4] the test system is LXRb:RXRa (NR concentration 270 nM, RXRa partner concentration 90 nM). The method, boiled down:
as §1

Experiment [5] deals with LXRb homodimer (NR concentration 270 nM). The method, boiled down:
as §1

Experiment [6] relates to PPARa:RXRa (NR concentration 270 nM, RXRa partner concentration 90 nM). The method, boiled down:
as §1

Experiment [7] has as its system PPARg:RXRa (NR concentration 180 nM, RXRa partner concentration 90 nM). In a few lines:
as §1

In experiment [8] the test system is PPARg:RXRa 270nM:90nM, anti-RXR (NR concentration 270 nM, RXRa partner concentration 90 nM). In a few lines: as §1
In experiment [9] the test system is PPARg:RXRa 30nM:10nM, anti-RXR (NR concentration 30 nM, RXRa partner concentration 10 nM). In a few lines: as §1
In experiment [10] the test system is PPARg:RXRa 90nM:30nM, anti-RXR (NR concentration 90 nM, RXRa partner concentration 30 nM). In a few lines: as §1
Experiment [11] concerns PPARg:RXRa DBDmut IVT, anti-RXR (DBD mutation: RXRa K156A/R161A, NR concentration 270 nM, RXRa partner concentration 90 nM). In a few lines: as §1
Experiment [12] concerns PPARg:RXRa IVT, anti-PPARg (NR concentration 270 nM, RXRa partner concentration 90 nM). The method, boiled down: as §1
In experiment [13] the test system is PPARg DBDmut:RXRa IVT, anti-PPARg (DBD mutation: PPARg1 K132A/R137A, NR concentration 270 nM, RXRa partner concentration 90 nM). In a few lines:
as §1

Experiment [14] deals with PPARg DBDmut IVT, anti-PPARg (DBD mutation: PPARg1 K132A/R137A, NR concentration 270 nM). In a few lines: as §1
The test system of experiment [15] is PPARg homodimer (NR concentration 180 nM). The method, boiled down: as §1
Experiment [16] has as its system PXR:RXRa (NR concentration 270 nM, RXRa partner concentration 90 nM). The method, boiled down: as §1
Experiment [17] has as its system PXR homodimer (NR concentration 270 nM). The method, boiled down: as §1
The test system of experiment [18] is RARa:RXR (NR concentration 270 nM, RXRa partner concentration 90 nM). The method, boiled down:
as §1

Experiment [19] has as its system RARa homodimer (NR concentration 270 nM). The method, boiled down:
as §1

The test system of experiment [20] is RARb:RXRa (NR concentration 270 nM, RXRa partner concentration 90 nM). In a few lines: as §1

For CCTACTGGCCCATCAGGTCATTGATATCAACGTT, the PBM binding z-score was 1.56 in [1]; 1.2 in [2]; 1.15 in experiment [3]; 1.63 in experiment [4]; 0.0775 in experiment [5]; 1.62 in experiment [6]. For the same sequence, the PBM binding z-score is 0.503 in [7]; 1.07 in experiment [8]; 0.112 in experiment [9]; 0.701 in experiment [10]; -0.199 in experiment [11]; 1.1 in [12]. Also, the PBM binding z-score in experiment [13] was -0.917; in experiment [14] it was 0.381; in [15], 1.47; in experiment [16], 1.61; in experiment [17], 0.678; in experiment [18], 1.83. In addition, the PBM binding z-score came to 0.604 in experiment [19] and 1.71 in experiment [20].

As for ATCGAAAGGTCGTGAGATGAGTATACAGAAAGGC, the PBM binding z-score in experiment [1] is 4.78; in experiment [2], 3.98; in experiment [3], 0.0145; in experiment [4], 3; in experiment [5], 0.525; in experiment [6], 5.17. The PBM binding z-score was 3.63 in [7]; 3.8 in experiment [8]; 1.53 in [9]; 2.49 in [10]; -0.3 in [11]; 1.61 in experiment [12]. Moreover, the PBM binding z-score in [13] was determined as 1.59; in [14] it was 1.02; in experiment [15] it was 1.18; in experiment [16], 3; in experiment [17], 0.0556; in experiment [18], 3.62. Also, the values for the PBM binding z-score in experiment [19] and in experiment [20] were 0.436 and 3.91, respectively.

Regarding CGTCCAAGGTCAATGCTACGTCAGTGAAAGCATT, the PBM binding z-score in [1] was found to be 6.6; in [2], 4.58; in [3], 0.394; in experiment [4], 3.37; in experiment [5] it was 0.412; in experiment [6], 4.89. Also, the PBM binding z-score in experiment [7] amounted to 3.32; in experiment [8], 4.18; in experiment [9], 1.44; in [10], 3.3; in [11], 3.21; in experiment [12], 3.16. Besides, the PBM binding z-score in experiment [13] was 1.41; in [14], -0.403; in [15], 2.71; in [16], 3.7; in [17], 0.586; in [18], 3.85. Also, the PBM binding z-score in [19] is 0.867; in experiment [20] it was 4.96.

For CCTGCTAGGACATGGTCAGCTAATCTACAGTATG, the PBM binding z-score is -0.435 in experiment [1]; -0.686 in experiment [2]; -0.63 in experiment [3]; -0.793 in experiment [4]; -0.639 in experiment [5]; -1.84 in experiment [6]. The PBM binding z-score is 0.246 in experiment [7]; -0.764 in experiment [8]; -0.445 in experiment [9]; -0.928 in experiment [10]; 0.152 in [11]; -0.597 in [12]. Also, the PBM binding z-score is -0.458 in experiment [13]; -0.543 in experiment [14]; -0.902 in experiment [15]; -0.794 in experiment [16]; -0.746 in [17]; -0.925 in [18]. In addition, the PBM binding z-score in [19] is -0.734; in [20], 0.0895.

With CGTACTGGGCCATCAGGTCATTGATATCAACGTT, the PBM binding z-score in experiment [1] was 1.44; in [2], 1.12; in experiment [3] it was 0.948; in [4], 1.53; in [5], -0.168; in experiment [6], 2.78. The PBM binding z-score in experiment [7] amounted to 2.86; in [8], 3.82; in experiment [9] it was 1.21; in [10], 3.32; in experiment [11] it was 5.01; in [12], 4.86. The PBM binding z-score was 0.473 in experiment [13]; -0.333 in experiment [14]; 1.12 in experiment [15]; 1.67 in [16]; 0.831 in [17]; 1.88 in experiment [18]. The figures for the PBM binding z-score in experiment [19] and in experiment [20] were -0.122 and 1.93, respectively.

Regarding CGTCCAAGGTCAGAGAGGCCAGTGAATGCCGAGT, the PBM binding z-score was 4.34 in experiment [1]; 2.95 in experiment [2]; 0.144 in [3]; 2.18 in experiment [4]; -0.662 in [5]; 3.93 in [6]. In addition, the PBM binding z-score was 2.04 in experiment [7]; 2.45 in experiment [8]; -0.0839 in experiment [9]; 1.33 in [10]; 2.19 in [11]; 2.04 in experiment [12]. Further, the PBM binding z-score was -0.142 in experiment [13]; -0.792 in experiment [14]; 1.17 in [15]; 2.83 in experiment [16]; 2.62 in experiment [17]; 2.56 in [18]. Moreover, the PBM binding z-score was -0.0378 in experiment [19] and 4.62 in experiment [20].

Turning to TCTAGTTGGTCAAAGGTAACACACTCGAAATGCG, the PBM binding z-score worked out at 1.27 in experiment [1]; 1.4 in [2]; 0.707 in experiment [3]; 1.5 in [4]; 0.561 in experiment [5]; 4 in experiment [6]. Besides, the PBM binding z-score came out at 8.12 in experiment [7]; 7.77 in [8]; 6.85 in [9]; 8.85 in experiment [10]; 3.54 in [11]; 3.93 in experiment [12]. Moreover, the PBM binding z-score in experiment [13] was 1.52; in [14], 1.17; in [15] it was 2.03; in experiment [16], 1.34; in experiment [17], 0.784; in experiment [18], 1.93. Further, the PBM binding z-score in experiment [19] was 1.72; in experiment [20] it was 1.86.
